# Test results taken from PubChem BioAssay.
# Values without a mark were called inactive. Active and inactive are the calls of the source.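 The calls were made as follows: active = z-score of at least 1.8 in each of two replicates, scored against plate mean and spread of sample wells; inactive = the rest.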
# Assay: viability rescue of complex I mutant cybrids, primary screen, cell-based, galactose medium, ATP luminescence (AID 1645843);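 also: positive z means more ATP and so rescue of galactose-driven cybrid death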
# Conditions: complex I mutant cybrid cells, 72 h, stronger effect = higher value
row,Structure (SMILES),z-score
1,COc1ccc(CCC(C)NC2CC(C)(C)NC(C)(C)C2)cc1 (configuration not stated),-0.505
2,COc1ccc(C(=O)N2CCNC(=O)C2Cc2ccccc2)cc1F (configuration not stated),-0.505
3,O=C(c1cc(-c2cncnc2)nc2cc(F)ccc12)N1CCCC1Cc1cccnc1 (configuration not stated),0.765
4,CCn1cnc(NC(=O)NC2CCN(Cc3ccncc3)CC2)n1,3.54 (active)
5,Cc1cc(NC(=O)Cn2c(C)nc(Cl)c2Cl)n(C2CCCCC2)n1,-0.41
6,CCn1ncc(NC(=O)Cn2ccc(C(=O)OC)n2)n1,-0.44
7,Cc1cc(CN2CCNCC2)ccc1OC1(C(=O)O)CCSCC1,0.115
8,Cc1cnc(NCCCn2ncc3ccccc32)nc1-c1cnn(C)c1,0.065
9,Cc1ccc(CC(=O)Nc2ccnn2C2CCCCC2)cc1F,0.325
10,CCCCC(CC)CN1CCc2[nH]nc(C3CC3)c2C1 (configuration not stated),-0.03
11,COc1cc(C)c(CNC(C)CCCC(C)(C)O)c(C)c1C (configuration not stated),-0.435
12,c1nc(-c2ccc3c(c2)OCCO3)c2sccc2n1,0.225
13,Cc1cc(N2CCCN(C(=O)Nc3nncs3)CC2)ccn1,-0.265
14,CCCCc1cn(C2CCN(C3CCCC(C)(C)C3)CC2)nn1 (configuration not stated),-0.56
15,CC(=O)N1CCC(NCCOc2c(C)cccc2Cl)CC1,-0.35
16,Cc1ccc2c(C(=O)N3CCCC(C#N)C3)cc(-c3cnn(C(C)C)c3)nc2c1 (configuration not stated),-0.52
17,O=c1c2cccc(C(F)(F)F)c2ncn1Cc1ccc(Cl)s1,-0.515
